Measurements reported in paper PMC5700166.
Numbering of substitutions follows the chain as printed.

Columns and labels:
Test in all cases: protein-binding microarray (PBM); PBM: ~300 nM protein, 6 mM HEPES pH 7.8, 80 mM KCl, 0.5 mM EDTA, 0.5 mM EGTA, 6% glycerol, 35 ng/ul poly-dIdC, 1% milk, 1 h, room temperature; Ap Aiptasia and Nv Nematostella (sea anemones) / Co Capsaspora / Aq Amphimedon (sponge) / Dm Drosophila / Hu human; RHD is the Rel homology domain; high values mean tight binding
Settings in all cases: dsDNA, one strand shown
[1] = target: T1, GST-Ap-NF-kB RHD (Exaiptasia pallida (Aiptasia), UniProt A0A913YAJ5 2-422)
T1 sequence: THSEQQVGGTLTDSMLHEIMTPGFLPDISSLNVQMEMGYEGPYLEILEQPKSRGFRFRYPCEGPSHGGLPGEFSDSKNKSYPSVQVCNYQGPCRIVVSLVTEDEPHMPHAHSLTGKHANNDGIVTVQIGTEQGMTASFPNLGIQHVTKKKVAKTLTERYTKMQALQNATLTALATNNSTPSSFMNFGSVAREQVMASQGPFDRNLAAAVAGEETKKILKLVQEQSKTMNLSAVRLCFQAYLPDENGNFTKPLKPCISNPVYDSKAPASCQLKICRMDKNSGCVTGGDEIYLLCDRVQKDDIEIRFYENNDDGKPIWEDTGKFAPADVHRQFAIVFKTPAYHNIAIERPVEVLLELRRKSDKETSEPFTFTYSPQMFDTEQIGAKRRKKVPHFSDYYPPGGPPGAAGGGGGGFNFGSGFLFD

[2] = target: T2, GST-Nv-NF-kB (Cys allele) (Nematostella vectensis, UniProt E5G601 2-411)
T2 sequence: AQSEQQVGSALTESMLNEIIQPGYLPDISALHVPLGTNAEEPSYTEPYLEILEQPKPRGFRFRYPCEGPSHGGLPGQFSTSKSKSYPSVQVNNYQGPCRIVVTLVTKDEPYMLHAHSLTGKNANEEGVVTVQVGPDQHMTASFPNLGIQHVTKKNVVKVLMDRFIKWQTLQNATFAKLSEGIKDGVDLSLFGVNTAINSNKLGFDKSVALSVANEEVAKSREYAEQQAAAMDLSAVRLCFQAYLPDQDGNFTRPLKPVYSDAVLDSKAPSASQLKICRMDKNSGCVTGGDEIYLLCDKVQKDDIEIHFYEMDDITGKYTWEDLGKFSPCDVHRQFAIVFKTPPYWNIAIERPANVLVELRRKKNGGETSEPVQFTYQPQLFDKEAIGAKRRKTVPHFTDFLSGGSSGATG

[3] = target: T3, GST-Nv-NF-kB (Ser allele) (Nematostella vectensis, UniProt A7UNT2 2-411)
T3 sequence: T2 sequence with Q21R, C66S, S207N, E215Q, V217A, E225K, A268E, D399E

[4] = target: T4, GST-Co-NF-kB (Capsaspora owczarzaki, UniProt F1ARL5 200-546)
T4 sequence: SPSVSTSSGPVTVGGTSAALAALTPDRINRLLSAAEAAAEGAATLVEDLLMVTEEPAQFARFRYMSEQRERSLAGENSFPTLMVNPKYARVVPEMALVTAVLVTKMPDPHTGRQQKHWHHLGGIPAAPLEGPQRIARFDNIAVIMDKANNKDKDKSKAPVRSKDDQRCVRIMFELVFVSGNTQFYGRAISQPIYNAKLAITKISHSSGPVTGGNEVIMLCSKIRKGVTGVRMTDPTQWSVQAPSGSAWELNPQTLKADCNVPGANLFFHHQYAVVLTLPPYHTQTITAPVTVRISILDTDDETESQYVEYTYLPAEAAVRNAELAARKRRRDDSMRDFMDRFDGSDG

[5] = target: T5, GST-Dm-Relish (Drosophila melanogaster, UniProt Q94527 99-473)
T5 sequence: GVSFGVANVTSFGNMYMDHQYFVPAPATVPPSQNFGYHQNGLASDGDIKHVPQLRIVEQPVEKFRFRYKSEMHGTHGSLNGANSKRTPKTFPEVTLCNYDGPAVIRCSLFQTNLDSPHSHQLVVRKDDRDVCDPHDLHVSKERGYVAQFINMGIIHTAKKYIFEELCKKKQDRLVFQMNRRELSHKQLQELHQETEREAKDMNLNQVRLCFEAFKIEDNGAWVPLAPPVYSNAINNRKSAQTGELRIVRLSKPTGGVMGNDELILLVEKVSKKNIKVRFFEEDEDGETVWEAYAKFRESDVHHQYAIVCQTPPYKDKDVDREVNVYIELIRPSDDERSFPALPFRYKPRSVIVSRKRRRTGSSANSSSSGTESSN

[6] = target: T6, GST-Aq-NF-kB (Amphimedon queenslandica, UniProt A9Y5G7 2-389)
T6 sequence: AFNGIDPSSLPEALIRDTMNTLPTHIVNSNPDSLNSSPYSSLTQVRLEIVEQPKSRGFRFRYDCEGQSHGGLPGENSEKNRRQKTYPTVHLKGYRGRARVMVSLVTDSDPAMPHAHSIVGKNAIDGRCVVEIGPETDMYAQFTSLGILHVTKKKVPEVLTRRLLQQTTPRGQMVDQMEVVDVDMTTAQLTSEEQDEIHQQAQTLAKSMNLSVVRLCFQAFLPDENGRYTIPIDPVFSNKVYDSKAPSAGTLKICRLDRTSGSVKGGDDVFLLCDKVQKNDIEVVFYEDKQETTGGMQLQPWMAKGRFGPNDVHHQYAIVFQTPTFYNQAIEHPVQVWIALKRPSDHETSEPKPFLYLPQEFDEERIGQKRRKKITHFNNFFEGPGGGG

[7] = target: GST-Hu-p50 (Homo sapiens, UniProt P19838 7-356)
Chain of GST-Hu-p50 (P19838 7-356): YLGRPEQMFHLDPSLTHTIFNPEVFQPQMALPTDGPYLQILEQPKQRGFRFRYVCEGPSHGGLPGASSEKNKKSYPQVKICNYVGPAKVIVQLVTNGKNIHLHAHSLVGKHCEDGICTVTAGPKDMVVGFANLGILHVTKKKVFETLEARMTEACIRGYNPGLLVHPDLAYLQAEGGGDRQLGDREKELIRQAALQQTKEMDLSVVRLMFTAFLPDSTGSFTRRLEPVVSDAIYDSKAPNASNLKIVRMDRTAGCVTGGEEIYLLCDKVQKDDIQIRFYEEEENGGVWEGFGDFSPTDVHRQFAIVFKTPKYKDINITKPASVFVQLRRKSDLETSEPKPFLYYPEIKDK

CCGATTAACATCAGGGGGATACATGATGTTAATCGGGTCTTGATTCGCTTGACGCTGCTG
binding signal [1]: 5.54 z-score
binding signal [2]: 4.96 z-score
binding signal [3]: 5.54 z-score
binding signal [4]: 6.27 z-score
binding signal [5]: 3.6 z-score
binding signal [6]: 4.35 z-score
binding signal [7]: 5.05 z-score

CCGATTAACATCACAGAACCCCCTGATGTTAATCGGGTCTTGATTCGCTTGACGCTGCTG
binding signal [1]: 7.53 z-score
binding signal [2]: 5.51 z-score
binding signal [3]: 7.39 z-score
binding signal [4]: 2.33 z-score
binding signal [5]: 7.46 z-score
binding signal [6]: 5.42 z-score
binding signal [7]: 6.43 z-score

CCGATTAACATCAAACATTCCCCTGATGTTAATCGGGTCTTGATTCGCTTGACGCTGCTG
binding signal [1]: 6.81 z-score
binding signal [2]: 9.14 z-score
binding signal [3]: 9.23 z-score
binding signal [4]: 7.01 z-score
binding signal [5]: 4.9 z-score
binding signal [6]: 6.75 z-score
binding signal [7]: 5.95 z-score

CCGATTAACATCACATTTTTCCCTGATGTTAATCGGGTCTTGATTCGCTTGACGCTGCTG
binding signal [1]: 3.43 z-score
binding signal [2]: 5.03 z-score
binding signal [3]: 7.3 z-score
binding signal [4]: 5.64 z-score
binding signal [5]: 2.56 z-score
binding signal [6]: 4.26 z-score
binding signal [7]: 3.84 z-score

CCGATTAACATCAAACACCCCCTTGATGTTAATCGGGTCTTGATTCGCTTGACGCTGCTG
binding signal [1]: 4.95 z-score
binding signal [2]: 5.25 z-score
binding signal [3]: 5.61 z-score
binding signal [4]: 3.04 z-score
binding signal [5]: 5.63 z-score
binding signal [6]: 6.03 z-score
binding signal [7]: 5.5 z-score

CCGATTAACATCAGAAATCCCCATGATGTTAATCGGGTCTTGATTCGCTTGACGCTGCTG
binding signal [1]: 8.63 z-score
binding signal [2]: 9.17 z-score
binding signal [3]: 9.84 z-score
binding signal [4]: 4.52 z-score
binding signal [5]: 8.03 z-score
binding signal [6]: 6.3 z-score
binding signal [7]: 6.99 z-score

CCGATTAACATCAGAACTCCCCCTGATGTTAATCGGGTCTTGATTCGCTTGACGCTGCTG
binding signal [1]: 7.91 z-score
binding signal [2]: 6.48 z-score
binding signal [3]: 7.12 z-score
binding signal [4]: 6.15 z-score
binding signal [5]: 5.58 z-score
binding signal [6]: 6.48 z-score
binding signal [7]: 7.11 z-score

CCGATTAACATCAAAATTCCCCATGATGTTAATCGGGTCTTGATTCGCTTGACGCTGCTG
binding signal [1]: 8.8 z-score
binding signal [2]: 9.9 z-score
binding signal [3]: 10.5 z-score
binding signal [4]: 7.72 z-score
binding signal [5]: 7.31 z-score
binding signal [6]: 7.95 z-score
binding signal [7]: 6.99 z-score

CCGATTAACATCACAAATCCCCCTGATGTTAATCGGGTCTTGATTCGCTTGACGCTGCTG
binding signal [1]: 8.39 z-score
binding signal [2]: 8.44 z-score
binding signal [3]: 9.23 z-score
binding signal [4]: 6.1 z-score
binding signal [5]: 7.73 z-score
binding signal [6]: 6.8 z-score
binding signal [7]: 7.16 z-score

CCGATTAACATCAAGTCCCCCCCTGATGTTAATCGGGTCTTGATTCGCTTGACGCTGCTG
binding signal [1]: 6.57 z-score
binding signal [2]: 4.81 z-score
binding signal [3]: 5.16 z-score
binding signal [4]: 6.94 z-score
binding signal [5]: 5.61 z-score
binding signal [6]: 5.07 z-score
binding signal [7]: 4.23 z-score

CCGATTAACATCAATTTACCCCCTGATGTTAATCGGGTCTTGATTCGCTTGACGCTGCTG
binding signal [1]: 6.21 z-score
binding signal [2]: 4.95 z-score
binding signal [3]: 6.18 z-score
binding signal [4]: 8.79 z-score
binding signal [5]: 3.42 z-score
binding signal [6]: 4.56 z-score
binding signal [7]: 5.04 z-score

CCGATTAACATCACCCAATTCCCTGATGTTAATCGGGTCTTGATTCGCTTGACGCTGCTG
binding signal [1]: 3.33 z-score
binding signal [2]: 3.63 z-score
binding signal [3]: 4.42 z-score
binding signal [4]: 2.69 z-score
binding signal [5]: 1.62 z-score
binding signal [6]: 2.94 z-score
binding signal [7]: 2.81 z-score
